Compound activity: PubChem, National Center for Advancing Translational Sciences (NCATS)
Shown are actives, neighbours in structure and some others; about 12% of the full set was active somewhere.
G9a inh: inhibitors of human histone lysine methyltransferase G9a; Q96KQ7; G9a H3K9 monomethylation, AlphaScreen, 2 h; Potency, µM (top dose mostly 102 µM), most hits filed as inhibitors; 350,000 tested, 8.8% active; AID 504332; further: nearly all actives have a fitted effect of over 75% in size
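Step 1: enzyme (final 20 nM) with compound, 15 min RT. Step 2: substrate peptide 500 nM and SAM 20 uM, 2 h RT. Step 3: anti-H3K9me1 antibody and AlphaScreen beads, 10 min, then plate read.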
L3MBTL1 block: L3MBTL1 (human) inhibition; Q9Y468; AlphaScreen L3MBTL1–H3K9me1 peptide binding; Potency, µM (doses to about 57.1 µM), most hits filed as inhibitors; 230,000 tested, 0.66% active; AID 485360; further: nearly all actives have a fitted effect of over 60% in size
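AlphaScreen assay: L3MBTL1 (50 nM final) was preincubated 30 min at room temperature with biotinylated H3(1-15)K9me1 peptide (75 nM final), then 30 min with library compounds; streptavidin donor and nickel chelate acceptor beads (10 ug/mL final) added, 30 min dark.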
BAZ2B inh: BAZ2B (human) inhibition | Q9UIF8 | AlphaScreen BAZ2B-H3K14Ac peptide displacement | Potency, µM (titrated, usually from 114 µM), hits mostly inhibitors | 360,000 tested, 4.4% active; further: nearly all actives have a fitted effect of over 60% in size
Target sequence (Q9UIF8 whole entry, looked up): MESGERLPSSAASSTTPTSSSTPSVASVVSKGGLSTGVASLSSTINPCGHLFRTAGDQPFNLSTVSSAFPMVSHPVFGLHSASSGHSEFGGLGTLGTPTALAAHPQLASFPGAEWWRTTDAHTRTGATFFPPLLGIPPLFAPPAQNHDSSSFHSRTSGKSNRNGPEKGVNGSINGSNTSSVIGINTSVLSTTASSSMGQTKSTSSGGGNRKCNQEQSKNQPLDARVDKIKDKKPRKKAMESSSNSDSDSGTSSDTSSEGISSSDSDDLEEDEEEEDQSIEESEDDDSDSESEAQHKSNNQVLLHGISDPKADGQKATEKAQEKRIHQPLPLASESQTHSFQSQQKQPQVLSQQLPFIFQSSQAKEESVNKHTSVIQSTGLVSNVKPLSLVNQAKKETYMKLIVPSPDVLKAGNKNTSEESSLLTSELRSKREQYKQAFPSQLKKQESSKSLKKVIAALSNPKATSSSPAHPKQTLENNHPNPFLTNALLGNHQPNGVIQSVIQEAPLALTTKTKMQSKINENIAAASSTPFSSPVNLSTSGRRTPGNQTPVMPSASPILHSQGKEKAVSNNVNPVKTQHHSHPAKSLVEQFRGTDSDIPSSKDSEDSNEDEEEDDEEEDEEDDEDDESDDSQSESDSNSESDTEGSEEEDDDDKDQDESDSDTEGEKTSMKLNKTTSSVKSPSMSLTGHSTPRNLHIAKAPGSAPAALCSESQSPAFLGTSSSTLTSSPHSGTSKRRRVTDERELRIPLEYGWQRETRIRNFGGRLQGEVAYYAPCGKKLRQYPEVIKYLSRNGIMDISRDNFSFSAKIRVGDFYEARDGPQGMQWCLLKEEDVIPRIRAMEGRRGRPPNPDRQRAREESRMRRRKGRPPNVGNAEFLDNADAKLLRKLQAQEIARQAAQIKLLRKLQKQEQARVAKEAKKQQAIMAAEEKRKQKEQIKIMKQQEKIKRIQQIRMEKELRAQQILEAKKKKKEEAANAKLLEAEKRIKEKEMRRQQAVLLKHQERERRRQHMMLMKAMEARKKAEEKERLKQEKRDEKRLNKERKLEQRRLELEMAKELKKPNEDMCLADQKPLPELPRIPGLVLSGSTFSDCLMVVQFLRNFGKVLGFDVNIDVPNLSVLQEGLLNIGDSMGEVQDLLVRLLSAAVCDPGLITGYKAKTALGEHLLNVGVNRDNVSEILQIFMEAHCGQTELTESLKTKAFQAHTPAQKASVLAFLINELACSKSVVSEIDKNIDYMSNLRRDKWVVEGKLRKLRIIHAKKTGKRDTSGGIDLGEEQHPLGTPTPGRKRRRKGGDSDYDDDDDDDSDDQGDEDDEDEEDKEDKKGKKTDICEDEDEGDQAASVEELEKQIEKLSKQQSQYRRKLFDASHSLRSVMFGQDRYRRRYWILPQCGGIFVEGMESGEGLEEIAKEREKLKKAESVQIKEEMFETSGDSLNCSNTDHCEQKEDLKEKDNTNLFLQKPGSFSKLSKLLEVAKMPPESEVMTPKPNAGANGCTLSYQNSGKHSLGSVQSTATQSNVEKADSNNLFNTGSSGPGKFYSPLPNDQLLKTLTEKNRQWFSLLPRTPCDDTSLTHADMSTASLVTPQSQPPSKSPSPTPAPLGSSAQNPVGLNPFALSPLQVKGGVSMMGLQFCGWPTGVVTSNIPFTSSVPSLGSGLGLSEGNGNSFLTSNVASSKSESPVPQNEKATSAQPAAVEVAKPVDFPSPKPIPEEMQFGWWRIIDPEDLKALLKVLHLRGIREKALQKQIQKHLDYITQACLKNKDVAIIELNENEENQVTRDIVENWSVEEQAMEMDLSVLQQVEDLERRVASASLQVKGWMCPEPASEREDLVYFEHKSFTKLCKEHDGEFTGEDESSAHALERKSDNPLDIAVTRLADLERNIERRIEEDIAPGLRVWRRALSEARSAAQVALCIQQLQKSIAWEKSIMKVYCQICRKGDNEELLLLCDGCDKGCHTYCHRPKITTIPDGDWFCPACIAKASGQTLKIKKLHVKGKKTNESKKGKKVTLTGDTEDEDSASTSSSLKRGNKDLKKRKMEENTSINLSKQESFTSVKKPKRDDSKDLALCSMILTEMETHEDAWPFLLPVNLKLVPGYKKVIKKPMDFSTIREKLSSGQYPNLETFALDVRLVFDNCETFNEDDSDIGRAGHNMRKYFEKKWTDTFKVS
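Multi-concentration screen (max 110 uM) measuring displacement of acetylated histone H3 peptide from BAZ2B by AlphaScreen, using 50 nM protein, 50 nM peptide and 10 ug/mL streptavidin donor plus Ni-chelate acceptor beads.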
HP1b chromo inh: blocks HP1-beta chromodomain binding to methylated histone tails. AlphaScreen HP1-beta / biotin-H3K9me3 peptide binding. Potency, µM (highest dose often 114 µM), usual class: inhibitors. 390,000 tested, 0.56% active; further: nearly all actives have a fitted effect of over 70% in size
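HP1-beta protein (50 nM final) preincubated 30 min at room temperature with biotinylated H3(1-18)K9me3 peptide (50 nM) in PBS pH 7.4, 0.01% Tween-20, then compound added for 30 min. AlphaScreen streptavidin donor/nickel chelate acceptor beads (10 ug/mL final), 30 min dark, luminescence read.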
JMJD2A Tudor inh: blocks the human JMJD2A Tudor domain; AID 504339; 390,000 tested, 4.4% active; AlphaScreen JMJD2A-Tudor / H3K4me3 peptide binding; Potency, µM (series often up to 114 µM), actives largely listed as inhibitors; O75164; further: nearly all actives have a fitted effect of over 50% in size
Sfp PPTase inh: blocks B. subtilis Sfp PPTase activity; Q9F4F7; Biochemical Sfp PPTase activity, qHTS; Potency, µM, actives largely listed as inhibitors; 310,000 tested, 3.5% active;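 further: the enzyme is Sfp with the accession as filed and its product quenches rhodamine fluorescence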
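With Hepes-Na pH 7.6 buffer containing 10 mM MgCl2, Sfp (15 nM) modified BHQ-2-YbbR (12.5 uM) using rhodamine-CoA (5 uM). Two reads 30 minutes apart at 525/598 nm yielded each well's rate.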
Each line names hits and unclear results; the compound was inactive in the other large screens. The call rests on the fitted dose curve; in most records, active means well fitted curve in the direction sought with a large enough effect; inconclusive means small, poorly fitted or top-dose-only effect, or another doubt; inactive means no such curve, though single readings can be large; an effect the other way counts as inactive or inconclusive.

Cc1cc(Cl)c(OCCCNCc2ccccc2)c(Br)c1	G9a inh 11µM, BAZ2B inh inconclusive, JMJD2A Tudor inh inconclusive, Sfp PPTase inh inconclusive
COc1cccc(NC(=O)/C=C/c2ccccc2[N+](=O)[O-])c1	G9a inh inconclusive, BAZ2B inh inconclusive
COc1ccc(NC(=O)C(CCSC)N2C(=O)c3ccccc3C2=O)cc1 (stereo unspecified)	G9a inh inconclusive, Sfp PPTase inh 50µM (no result: L3MBTL1 block)
Cc1ccc(-c2nc(N)sc2-c2ccccc2)cc1C	G9a inh inconclusive, BAZ2B inh inconclusive, HP1b chromo inh inconclusive, JMJD2A Tudor inh inconclusive
Cc1ccc(/C=C/C(=O)OCC(=O)Nc2cccc(S(=O)(=O)N(C)C)c2)o1	G9a inh inconclusive, BAZ2B inh 79µM
O=[N+]([O-])c1ccc(CSc2ccc(S(=O)(=O)N3CCOCC3)cn2)cc1	G9a inh 20µM (no result: Sfp PPTase inh)
COc1ccc2c(c1)c(=O)c(S(=O)(=O)c1ccc(C)c(C)c1)cn2CC(=O)Nc1ccccc1	none (no result: L3MBTL1 block, Sfp PPTase inh)
Cc1ccc2c(c1)c(=O)c(C(=O)c1ccncc1)cn2CC(=O)Nc1c(C)cccc1C	none (no result: L3MBTL1 block, Sfp PPTase inh)
N=C(N)c1ccc(OCCCCCOc2ccc(C(=N)N)cc2)cc1 (tested in a mixture with another compound)	none (no result: L3MBTL1 block, BAZ2B inh, HP1b chromo inh, JMJD2A Tudor inh, Sfp PPTase inh)
c1ccc2c(c1)NCCS2	BAZ2B inh 50µM, JMJD2A Tudor inh 50µM, Sfp PPTase inh 89µM
CC(=O)c1ccc(NC(=O)/C(=C\c2ccco2)NC(=O)c2ccco2)cc1	G9a inh 50µM (no result: L3MBTL1 block)
Cc1nc(SCC(=O)NC(=O)NCc2ccco2)nc(C)c1C	G9a inh 50µM, BAZ2B inh inconclusive, Sfp PPTase inh inconclusive
Cc1ccc(C(=O)N2CCn3c4c(c5cc(C)ccc53)CCCC42)cc1 (stereo unspecified)	G9a inh 11.2µM, BAZ2B inh 14.1µM, JMJD2A Tudor inh inconclusive (no result: L3MBTL1 block, Sfp PPTase inh)
Cc1cc(SCC(=O)N/N=C/c2ccc(O)c(O)c2O)c(C)cc1Br	G9a inh inconclusive, HP1b chromo inh inconclusive, JMJD2A Tudor inh 50µM, Sfp PPTase inh 10µM (no result: L3MBTL1 block)
Cc1ccc(CN2CCSc3ccc(C(=O)N4CCN(c5ccccc5)CC4)cc32)cc1	G9a inh 17.8µM, JMJD2A Tudor inh inconclusive (no result: L3MBTL1 block, Sfp PPTase inh)
COc1cc(Nc2ncc3c(n2)CCN(Cc2cc(F)cc(F)c2)C3)cc(OC)c1	BAZ2B inh inconclusive (no result: L3MBTL1 block, Sfp PPTase inh)
COc1ccc(NC(=O)CSc2ncc3c(n2)-c2cc(Cl)ccc2N(Cc2ccccc2F)S3(=O)=O)cc1	none (no result: L3MBTL1 block, Sfp PPTase inh)
Cc1cc2c(s1)c1cnn(Cc3cc(Cl)ccc3F)c(=O)c1n2C	none (no result: G9a inh, L3MBTL1 block, BAZ2B inh, HP1b chromo inh, Sfp PPTase inh)
CC(=O)Nc1ccc(-c2csc(NNC(=O)c3ccc(C)cc3)n2)cc1	G9a inh inconclusive, Sfp PPTase inh 7.9µM
CC1CCc2nc3ncn(CC(=O)Nc4cccc(C#N)c4)c(=O)c3cc2C1 (stereo unspecified)	none (no result: L3MBTL1 block, Sfp PPTase inh)
COc1ccc(-n2nc3cc(C)c(N)c(Br)c3n2)cc1	G9a inh inconclusive, Sfp PPTase inh 40µM
COc1cccc(OC)c1OCCCCN1CCCCC1	G9a inh 11µM, BAZ2B inh 50µM, JMJD2A Tudor inh 40µM
CCCN1C(=O)S/C(=C\c2ccc(N3CCOCC3)cc2C)C1=O	BAZ2B inh inconclusive (no result: HP1b chromo inh, JMJD2A Tudor inh)
CCOC(=O)CON1C(=O)c2ccccc2C1=O	none (no result: L3MBTL1 block)
CC1C(C#N)=C(SCC(N)=O)NC2=C1C(=O)CC(C)(C)C2 (stereo unspecified)	JMJD2A Tudor inh inconclusive (no result: L3MBTL1 block)
CCOc1cc(N2CCOCC2)c(OCC)cc1NC(=O)CC12CC3CC(CC(C3)C1)C2	G9a inh 12.6µM, BAZ2B inh 35.5µM, JMJD2A Tudor inh 44.7µM (no result: L3MBTL1 block)
COc1cccc(N2C(=O)c3ccccc3C2=O)c1	none (no result: G9a inh, L3MBTL1 block, BAZ2B inh, HP1b chromo inh, Sfp PPTase inh)
Cc1ncc(CO)c(/C=N/NC(=S)Nc2ccc(F)cc2)c1O	L3MBTL1 block 14µM, BAZ2B inh 3.2µM, HP1b chromo inh inconclusive, JMJD2A Tudor inh 40µM
CNC(=O)c1ccc(NC(=O)COc2ccc(-c3nn(C)c(=O)c4ccccc34)cc2)cc1	none (no result: L3MBTL1 block, Sfp PPTase inh)
C(/C=C/c1ccco1)=N/N1CCN(c2ccccc2)CC1	G9a inh 40µM, BAZ2B inh 28µM, HP1b chromo inh inconclusive, JMJD2A Tudor inh inconclusive
COc1ccc2nc(N(Cc3cccnc3)C(=O)c3ccc(Cl)cc3)sc2c1	none (no result: L3MBTL1 block, Sfp PPTase inh)
Cc1ccc(C(=O)NNC(=S)NC(=O)COc2ccccc2)cc1	G9a inh 1.3µM, JMJD2A Tudor inh 13µM, Sfp PPTase inh 56µM (no result: L3MBTL1 block)
CCCC(=O)NC(=S)Nc1ccc(N2CCN(C(=O)c3cccs3)CC2)cc1	G9a inh 40µM, BAZ2B inh inconclusive
